Compound activity deposited in PubChem by National Center for Advancing Translational Sciences (NCATS).
KCNH2 3.1 inh: KCNH2 3.1 (human) potassium channel inhibition | AID 720553 | actives 0.95% (n = 340,000) | activity change, % (tested at about 1.8 µM) | U2OS KCNH2 3.1, thallium flux FluxOr; stronger effect = lower value;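 active = maximum activity change below -70%; inconclusive = maximum activity change from -70% to -50%; inactive = maximum activity change above -50%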;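 note: thallium influx rate constant from kinetic fluorescence after stimulation buffer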
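U2OS cells transduced with KCNH2 3.1 mutant virus (1.77 x 10^8 /mL, 4 h), plated overnight at 37 C, loaded 45 min with FluxOr dye plus Red40 quencher. Thallium flux rate constant from kinetic reads after stimulation buffer, normalised to controls.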
Pin1 inh: inhibitors of human Pin1. Q13526. Pin1 FP peptide displacement, HiFluor488, 10 min. Potency, µM (highest dose often 115 µM), inactives show at the highest dose activity, negative = inhibition, usual class: inhibitors. actives 0.009% (n = 390,000). AID 504891; active = well fitted inhibition curve with a large enough effect in the polarisation, with a control signal flat, not every such curve was filed as active; inconclusive = small, poorly fitted or top-dose-only effect, or effect the other way, or a change in a side signal; inactive = no such curve, though single readings can be large or run the other way; the % refers to the polarisation; note: potency is the fitted concentration of half-maximal effect
Target sequence (Q13526 whole entry, looked up): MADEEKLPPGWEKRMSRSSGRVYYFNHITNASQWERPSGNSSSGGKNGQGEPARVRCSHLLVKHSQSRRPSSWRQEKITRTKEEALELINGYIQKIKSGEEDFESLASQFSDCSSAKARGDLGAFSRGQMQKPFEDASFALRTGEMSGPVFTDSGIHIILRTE
hERG WT inh: blocks the wildtype human KCNH2 potassium channel; Q12809; U2OS, BacMam KCNH2, thallium flux FluxOr; stronger effect = lower value; activity change, % at 1.84 µM; actives 0.37% (n = 340,000); AID 720551;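 active = maximum activity change below -70%; inconclusive = maximum activity change between -70% and -50%; inactive = maximum activity change above -50%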
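U2OS cells were transduced with wild-type KCNH2 virus (2.03 x 10^8 / mL) for 4 h at room temperature, then cultured overnight at 37 C. Thallium flux was read with FluxOr dye. Rate constants were normalized to DMSO controls.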
PGK inhibitor: T. brucei PGK inhibition. PGK/GAPDH coupled, Kinase-Glo luminescence, 60 min. Potency, µM (doses to about 57.5 µM), for the others: top-dose activity change, negative = inhibition, actives largely listed as inhibitors. actives 0.043% (n = 380,000). AID 602233; note: potency is the fitted concentration of half-maximal effect; nearly all actives have a fitted effect of over 60% in size
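Recombinant glycosomal PGK reaction used 1,3-bisphosphoglycerate generated in-well by GAPDH (100nM final) in 100mM TEA pH 7.6, 5mM MgCl2, 0.01% Tween-20. After 60 minutes at room temperature, ATP was read by Kinase-Glo Plus luminescence end-point.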
KAT2A inh: blocks human GCN5L2 histone acetyltransferase | GCN5L2 HAT assay, ThioGlo1 CoA-SH fluorescence | Potency, µM (doses to about 58.9 µM), for the others: top-dose activity change, negative = inhibition, actives largely listed as inhibitors | actives 0.21% (n = 390,000) | AID 504327 | Q92830; note: potency is the fitted concentration of half-maximal effect
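Free CoA generated was detected with ThioGlo1 (50uM) fluorescence at Ex340nm/Em540nm, read immediately and after 20 min at room temperature. Enzyme, 20 nM in HEPES pH 7.5 buffer, saw compounds 15 min before adding 75uM H3(1-25) peptide and 70uM acetyl-CoA.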
RGS4 inhibitor: inhibitors of human regulator of G protein signaling 4 | actives 0.039% (n = 390,000) | AID 504845 | Potency, µM (doses to about 114 µM), for inactives: at the top dose activity change, negative = inhibition, actives largely listed as inhibitors | Transcreener GDP fluorescence polarization, RGS4-accelerated GTP hydrolysis; note: potency is the fitted concentration of half-maximal effect; nearly all actives have a fitted effect of over 75% in size
Target sequence (P49798 whole entry, looked up): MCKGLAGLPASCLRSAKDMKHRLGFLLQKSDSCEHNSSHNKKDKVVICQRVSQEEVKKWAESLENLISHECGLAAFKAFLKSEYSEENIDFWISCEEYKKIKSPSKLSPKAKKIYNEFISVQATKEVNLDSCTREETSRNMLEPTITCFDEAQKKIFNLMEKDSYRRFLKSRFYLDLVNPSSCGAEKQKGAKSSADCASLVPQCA
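MLSMR compounds (23 nl, pin-transferred) preincubated 10 min at room temperature with a 500nM (2x) first reagent, then RGS4 at 900nM (2x) plus Transcreener GDP mix added; fluorescence polarization (620/688 nm) read before and after 90 min at 30 °C.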
* hit, by the source's call; i = inactive; ? = inconclusive; / = no result given; ! = not confirmed by another sample; [ ] = remark or other dose. A selection: hits, their analogues and other compounds. The true share with any hit is near 1.2%. Unless noted, calls come from the whole dose curve; as a rule, active = well fitted curve in the direction sought with a large enough effect; inconclusive = small, poorly fitted or top-dose-only effect, or another doubt; inactive = no such curve, though single readings can be large; an effect the other way counts as inactive or inconclusive. % is set by controls: 0 for no effect and ±100 for the full control effect.

SMILES	KCNH2 3.1 inh	Pin1 inh	hERG WT inh	PGK inhibitor	KAT2A inh	RGS4 inhibitor
COCCOC(=O)C1=C(C)NC(=O)NC1c1cccs1 (configuration not stated)	0	-4%	11	-2%	-9%	-8%
CCOC(=O)c1cc(S(=O)(=O)N2CCN(c3cc(C)ccc3C)CC2)[nH]n1	/	-2%	/	-7%	-3%	-16%
COc1cccc(NC(=O)c2oc3ccccc3c2NC(=O)C23CC4CC(CC(C4)C2)C3)c1	/	-4%	/	12%	-9%	15%
O=C(NCc1ccco1)/C(=C/c1ccc(Cl)cc1)NC(=O)c1ccco1	-3	-1%	19	-2%	0%	-6%
CN(C)Cc1c(C(=O)N/N=C/c2ccc(OCc3ccc(F)cc3)cc2)nnn1-c1nonc1N	-76*	2%	-38	1%	-3%	13%
O=C(COc1ccc(Cl)cc1)N1CCN(c2ccc([N+](=O)[O-])c(N3CCOCC3)c2)CC1	-81*	2%	14	-3%	-4%	-7%
Cc1ccc(S(=O)(=O)Oc2ccc(/C=C3\C(=N)N4N=C(S(C)(=O)=O)SC4=NC3=O)cc2)cc1	-115*	?	-4	-7%	?	?
Cc1cccc(NC(=O)Cc2ccc(NC3=NC4CS(=O)(=O)CC4S3)cc2)c1 (configuration not stated)	-12	3%	-2	-3%	22µM*	-5%
Cc1ccc(NCc2nnc(SCc3ccc(C#N)cc3)n2Cc2ccco2)c(C)c1	?	0%	-97*	-4%	-4%	-12%
C[C@@H](O)[C@H]1C(=O)N2C(C(=O)O)=C(SCCN=CN)C[C@H]12	/	/	/	/	-20%	0%[56.9 µM]
CN(C)Cc1c(C(=O)N/N=C/c2cccc(OCc3ccc(F)cc3)c2)nnn1-c1nonc1N	-3	2%	15	9%	-5%	-9%
CCCCC(CC)C(=O)Nc1cc(C(=O)NCCC)ccc1N1CCC2(CC1)CC(c1cccc(Br)c1)=NO2 (configuration not stated)	?	11%	-84*	-9%	-9%	0%
CC1=Nc2ccc(Br)cc2C(c2ccccc2)N1CC(=O)NN (configuration not stated)	2	-10%	1	i	-17%	0%
Cc1ccc(N2CCN(C(=O)Nc3cccc([N+](=O)[O-])c3)CC2C)cc1 (configuration not stated)	-74*	3%	-77*	3%	-5%	-4%
CCN(CC(=O)NCC1CCCO1)S(=O)(=O)c1ccc(Cl)cc1 (configuration not stated)	1	3%	-80*	1%	-3%	50%
COc1ccc(NS(=O)(=O)c2cnc(N)nc2)cc1Cl	/	0%	/	i	-4%	0%
Cn1c(=O)c(C(=O)CCl)c(N)n(Cc2ccccc2)c1=O	-7	2%	-15	9%	-2%	-3%
CC(=O)N1CCC2(CC1)CCN(c1ccc(-c3ccccc3)cc1)CC2	/	/	/	/	-11%	/
CC(C)C(=O)Nc1ccc(-c2nnc(-c3ccccc3)o2)cc1	-6	55%	-3	i	-4%	2%
CCn1nnnc1-c1ccc(OC)c(S(=O)(=O)Nc2ccc(S(N)(=O)=O)cc2)c1	6	-6%	-8	-6%	-4%	-11%
CC(C)Oc1ccc(CN2CCc3nc(Nc4ccc5c(c4)OCCO5)ncc3C2)cc1	/	-2%	/	-5%	-8%	4%
CN(CCCNC(=O)c1cc2c(Cl)nc3ccccc3c2s1)Cc1ccccc1	/	-4%	-307*	-8%	-3%	-10%
COc1cccc(CC2(CO)CCCN(Cc3c(C)cc(C)cc3-n3cccn3)C2)c1 (configuration not stated)	-102*	3%	-124*	-2%	0%	2%
CCOCCCN(C)C1CCN(C(=O)c2oc3ccccc3c2NC(=O)COc2ccc(F)cc2)CC1	-100*	-9%	-42	2%	-2%	25%[11.4 µM]
Cc1ccc(-n2cc(CNCCCn3cccn3)c(-c3cccc(C)c3)n2)cc1	-81*	-2%	?	-7%	-12%	0%
SMILES	KCNH2 3.1 inh	Pin1 inh	hERG WT inh	PGK inhibitor	KAT2A inh	RGS4 inhibitor
CC(=O)N1CCN(c2nnc(-c3ccc(C)cc3)c3ccccc23)CC1	-1	6%	-3	8%	14%	-12%
N[C@H](C(=O)O)[C@@H]1[C@@H](C(=O)O)C1(F)F	/	/	/	/	-28%	?
COc1ccc(CN(C)C(C)C(=O)Nc2ccc([N+](=O)[O-])cc2Cl)cc1OC (configuration not stated)	-85*	3%	0	-4%	33%	5%
C=CC[C@H](CC(=O)N[C@H](CO)Cc1ccccc1)C(=O)N[C@@H](COC(=O)[C@@H](CC=C)Cc1ccc(F)cc1)Cc1c[nH]c2ccccc12	-80*	3%	-6	-10%	1%	-8%
Cn1nc(-c2ccc(Cl)cc2)c2cc(C(=O)N3CCN(c4ccccc4)CC3)sc21	-32	9%	10	-1%	-8%	16%
C/C(=N\NC(=O)c1cc(-c2cccnc2)nc2ccccc12)c1ccccc1O	-110*	36%	-5	-9%	-8%	29%
O=C(Cn1cncn1)N/N=C/c1cc([N+](=O)[O-])ccc1O	4	1%	-104*	-9%	-13%	16%
CCOC(=O)N1CCC(N2CCCC(C(=O)c3cccc(OC(C)C)c3)C2)CC1 (configuration not stated)	-80*	-1%	0	2%	1%	14%
COC(=O)c1cc(S(=O)(=O)NCC2CCN(Cc3ccc(C)cc3)CC2)c[nH]1	-76*	-10%	-26	-2%	1%	-5%
Cc1cccc(CCN(CC(=O)NCc2ccc(F)cc2)C(=O)c2csnn2)c1	-108*	-3%	-3	-2%	-1%	-7%
O=[N+]([O-])c1ccc(N2CCN(Cc3ccccc3)CC2)c(S(=O)(=O)N2CCOCC2)c1	-73*	3%	-43	0%	-16%	?
CCCCC(=O)NC(c1ccccc1Cl)c1ccc2cccnc2c1O (configuration not stated)	-97*	4%	-17	9%	-2%	16%
COc1ccccc1CN(CC(=O)NCc1ccc(F)cc1)C(=O)c1csnn1	-82*	-2%	-1	-2%	1%	-5%
O=C(O)c1cc(N2N=C(C(F)(F)F)/C(=C/C=C/c3ccco3)C2=O)ccc1Cl	13	/	7	?	7.9µM*	?
